# About 410 targets per protein were measured; listed, in parts, are those with the strongest signals and a random draw of the rest.
# B1: PX14375A-pdi-503-28-503 (Parabacteroides distasonis) (protein)
# chain: PLGSPEAGDISEERQAFLRLTAVYSVMKDFRYTWSMQCFGDVLSNDATYSGSSNDAQTFTLLENYQYQADHTEILNKYRYSYQCINKANLFIRDMEMADDALFSKYDKEQMIGEAKFIRAYTYFELVKTFGGVPCYTGVLDLDHERLGRASVEEIYSVIEQDLNDAVSVLPKKSEVANYESSYAGRITKGAAIAMQTRIYLYEKKYDEVKKAFEKFQNECGGEYSLVAPEDYTWQFSLDGEHCSSSILEVNMYNSSTQSSYNVNNGNRHVLMSMPRNMTIGFGCAQPTQALADAYDAEGDVIRKKTTLLSTEEAIEIETAAKGDVAPVTDDRTGWYNRKLYLAPGQREENRGNNQPTNLRLIRLAEVYLNYAEACYFSGDIANAQKYLNEVRSHVNLAPKNHTGSQLFEDIMNERHLEFGMEGFRFFDVVRVGWGEKVFNGTKKAEFGAKTPFSAGAEVLPIPQTEIDISDGLITN
# What was measured:
# Test in all cases: glycan array binding signal (z-score within array); higher = stronger binding
# Details in all cases: glycan notation: IUPAC condensed, linker removed
# Glc(a1-6)Glc(a1-6)Glc = biological target: Glc(a1-6)Glc(a1-6)Glc
# Summary of the method: (§1)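 Arrays were curated from the Consortium for Functional Glycomics database, 3228 in total, and kept only where the protein sequence was available. Binding is expressed as a within-array Z-score. This score was averaged across arrays of the same protein sequence at different concentrations or buffers and across linkers, and negative values can be read as non-binding.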
# [1] = biological target: GlcNAc(a1-4)Gal(b1-4)GalNAc
# Summary of the method: as §1
# [2] = biological target: GlcNAc(b1-2)[GlcNAc(b1-6)]Man(a1-6)[GlcNAc(b1-4)][GlcNAc(b1-2)Man(a1-3)]Man(b1-4)GlcNAc(b1-4)GlcNAc
# Summary of the method: as §1
# [3] = biological target: GlcNAc(b1-3)Gal(b1-4)GlcNAc(b1-3)Gal(b1-4)GlcNAc(b1-2)Man(a1-3)[GlcNAc(b1-3)Gal(b1-4)GlcNAc(b1-3)Gal(b1-4)GlcNAc(b1-2)Man(a1-6)]Man(b1-4)GlcNAc(b1-4)GlcNAc
# Summary of the method: as §1
# [4] = biological target: GlcNAc(b1-3)Gal(b1-4)GlcNAc(b1-3)Gal(b1-4)GlcNAc(b1-3)Gal(b1-4)GlcNAc(b1-2)[GlcNAc(b1-3)Gal(b1-4)GlcNAc(b1-3)Gal(b1-4)GlcNAc(b1-3)Gal(b1-4)GlcNAc(b1-6)]Man(a1-6)[GlcNAc(b1-3)Gal(b1-4)GlcNAc(b1-3)Gal(b1-4)GlcNAc(b1-3)Gal(b1-4)GlcNAc(b1-2)Man(a1-3)]Man(b1-4)GlcNAc(b1-4)[Fuc(a1-6)]GlcNAc
# Summary of the method: as §1
# [5] = biological target: GlcNAc(b1-4)[GlcNAc(b1-6)]GalNAc
# Summary of the method: as §1
# Kdn(a2-3)Gal(b1-3)GlcNAc = biological target: Kdn(a2-3)Gal(b1-3)GlcNAc
# Summary of the method: as §1
# [6] = biological target: Man(a1-2)Man(a1-3)[Man(a1-2)Man(a1-6)]Man(a1-6)[Man(a1-2)Man(a1-2)Man(a1-3)]Man
# Summary of the method: as §1
# [7] = biological target: Man(a1-2)Man(a1-6)[Man(a1-3)]Man(a1-6)[Man(a1-2)Man(a1-2)Man(a1-3)]Man
# Summary of the method: as §1
# [8] = biological target: Neu5Ac(a2-3)Gal(b1-4)GlcNAc(b1-3)Gal(b1-3)GlcNAc
# Summary of the method: as §1
# [9] = biological target: Neu5Ac(a2-3)Gal(b1-4)GlcNAc(b1-3)Gal(b1-4)GlcNAc
# Summary of the method: as §1
# [10] = biological target: Neu5Ac(a2-3)Gal(b1-4)GlcNAc(b1-3)Gal(b1-4)GlcNAc(b1-3)GalNAc
# Summary of the method: as §1
# Neu5Ac(a2-3)GalNAc = biological target: Neu5Ac(a2-3)GalNAc
# Summary of the method: as §1
# [11] = biological target: Neu5Ac(a2-3)[GalNAc(b1-4)]Gal(b1-4)GlcNAc(b1-3)GalNAc
# Summary of the method: as §1
# [12] = biological target: Neu5Ac(a2-3)[Neu5Ac(a2-6)]GalNAc
# Summary of the method: as §1
# Neu5Ac(a2-6)Gal(b1-4)Glc = biological target: Neu5Ac(a2-6)Gal(b1-4)Glc
# Summary of the method: as §1
# [13] = biological target: Neu5Ac(a2-6)Gal(b1-4)GlcNAc(b1-2)Man(a1-6)Man(b1-4)GlcNAc(b1-4)GlcNAc
# Summary of the method: as §1
# [14] = biological target: Neu5Ac(a2-6)Gal(b1-4)GlcNAc(b1-2)Man(a1-6)[Gal(b1-4)GlcNAc(b1-2)Man(a1-3)]Man(b1-4)GlcNAc(b1-4)GlcNAc
# Summary of the method: as §1
# [15] = biological target: Neu5Ac(a2-6)Gal(b1-4)GlcNAc(b1-3)Gal(b1-4)GlcNAc(b1-2)Man(a1-3)[Neu5Ac(a2-6)Gal(b1-4)GlcNAc(b1-3)Gal(b1-4)GlcNAc(b1-2)Man(a1-6)]GalNAc
# Summary of the method: as §1
# [16] = biological target: Neu5Ac(a2-6)Gal(b1-4)GlcNAc(b1-3)Gal(b1-4)GlcNAc(b1-3)Gal(b1-4)GlcNAc
# Summary of the method: as §1
# [17] = biological target: Neu5Ac(a2-6)Gal(b1-4)GlcNAc(b1-3)Gal(b1-4)GlcNAc(b1-3)Gal(b1-4)GlcNAc(b1-2)Man(a1-3)[Neu5Ac(a2-6)Gal(b1-4)GlcNAc(b1-3)Gal(b1-4)GlcNAc(b1-3)Gal(b1-4)GlcNAc(b1-2)Man(a1-6)]GalNAc
# Summary of the method: as §1
# [18] = biological target: Neu5Ac(a2-6)Gal(b1-4)GlcNAc(b1-3)Gal(b1-4)GlcNAc(b1-6)[Gal(b1-3)]GalNAc
# Summary of the method: as §1
# [19] = biological target: Neu5Ac(a2-8)Neu5Ac(a2-3)Gal(b1-3)GalNAc(b1-4)[Neu5Ac(a2-3)]Gal(b1-4)Glc
# Summary of the method: as §1
# [20] = biological target: Neu5Ac(a2-8)Neu5Ac(a2-8)Neu5Ac
# Summary of the method: as §1
# [21] = biological target: Neu5Ac(a2-8)Neu5Gc(a2-3)Gal(b1-4)GlcNAc
# Summary of the method: as §1
# [22] = biological target: Neu5Gc(a2-8)Neu5Gc(a2-3)Gal(b1-4)GlcNAc
# Summary of the method: as §1
# [23] = biological target: Neu5Gc(a2-8)Neu5Gc(a2-3)Gal(b1-4)GlcNAc(b1-3)Gal(b1-4)GlcNAc
# Summary of the method: as §1
binder,measurement,setting,value
B1,glycan array binding signal (z-score),Glc(a1-6)Glc(a1-6)Glc,-0.184
same,glycan array binding signal (z-score),[1],0.594
same,glycan array binding signal (z-score),[2],-0.508
same,glycan array binding signal (z-score),[3],1.59
same,glycan array binding signal (z-score),[4],0.489
same,glycan array binding signal (z-score),[5],2.82
same,glycan array binding signal (z-score),Kdn(a2-3)Gal(b1-3)GlcNAc,-0.519
same,glycan array binding signal (z-score),[6],1.42
same,glycan array binding signal (z-score),[7],-0.437
same,glycan array binding signal (z-score),[8],-0.225
same,glycan array binding signal (z-score),[9],0.104
same,glycan array binding signal (z-score),[10],-0.442
same,glycan array binding signal (z-score),Neu5Ac(a2-3)GalNAc,-0.004
same,glycan array binding signal (z-score),[11],-1.13
same,glycan array binding signal (z-score),[12],0.006
same,glycan array binding signal (z-score),Neu5Ac(a2-6)Gal(b1-4)Glc,-0.412
same,glycan array binding signal (z-score),[13],-0.882
same,glycan array binding signal (z-score),[14],-0.819
same,glycan array binding signal (z-score),[15],0.642
same,glycan array binding signal (z-score),[16],0.319
same,glycan array binding signal (z-score),[17],1.64
same,glycan array binding signal (z-score),[18],-0.493
same,glycan array binding signal (z-score),[19],-0.127
same,glycan array binding signal (z-score),[20],-0.278
same,glycan array binding signal (z-score),[21],13.2
same,glycan array binding signal (z-score),[22],-0.736
same,glycan array binding signal (z-score),[23],-0.755

# — the supplement of paper PMC8728848
